The text below walks through data of PubChem BioAssay (Tox21).

Several values for one entry are separate records, joined by “and”; a condition that tells them apart may be missing. Equal entries are not always repeated. Inconclusive results are not listed. Some compounds were tested as several samples or in several runs, with calls that do not always agree. Activity calls are given as the source filed them. Unless noted, calls come from the whole dose curve.

The nature of assay [1]: Nuclear factor erythroid 2-related factor 2/antioxidant responsive element (Nrf2/ARE) small molecule agonists: qHTS cell viability counter screen in human keratinocytes (AID 1919968; active = well fitted curve in the direction sought with a large enough effect in the repeat runs; an effect the other way counts as inactive or inconclusive; note: nearly all actives have a fitted effect of over 55% in size; note: potency is the fitted concentration of half-maximal effect). In outline: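 Stably transfected HaCaT (KeratinoSens), 1,500/well. Test agents in DMSO were applied for 23 h, 37 C/5% CO2. CellTiter-Fluor was incubated 1 h before the fluorescence read.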
The nature of assay [2]: Nuclear factor erythroid 2-related factor 2/antioxidant responsive element (Nrf2/ARE) small molecule agonists: luciferase reporter gene qHTS assay in human keratinocytes (AID 1919969). Note: nearly all actives have a fitted effect of over 35% in size. Note: potency is the fitted concentration of half-maximal effect.
Assay [3] deals with Gonadotropin-releasing hormone receptor (Homo sapiens) (UniProt P30968). Briefly: Human gonadotropin-releasing hormone receptor (GnRHR) small molecule agonists, calcium flux assay in GnRHR-HEK293 cells (AID 1920063). Note: nearly all actives have a fitted effect of over 35% in size. In outline: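 Stable human GnRHR HEK293 line. 18 h plating, then calcium dye for 1 h at 37 C. Agonist-mode compound addition from DMSO stocks; fluorescence monitored 3 min.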

The target in assay [4] is KiSS-1 receptor (Homo sapiens) (UniProt Q969F8). Briefly: Human kisspeptin (KISS1R) small molecule agonists, calcium flux assay in KISS1R-HEK293 cells (AID 1920064; active = well fitted curve in the direction sought with a large enough effect in the repeat runs; an effect the other way counts as inactive or inconclusive). In outline: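 After overnight (18 h) culture at 37 C/5% CO2, human KISS1R-HEK293 cells received calcium dye for 1 h, then test compound; emission at 540 nm (excitation 480 nm) was tracked for 3 min.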
A short description of assay [5]: p53 small molecule agonists, cell-based qHTS assay with human liver microsomes (AID 1963577). In outline: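 p53RE-bla cells, 4,000/well, compound added after 5 h, with human liver microsomes 0.5 mg/mL and NADPH 0.5 mg/mL final; 16 h at 37 C, then LiveBLAzer 2 h RT, fluorescence.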
A short description of assay [6]: p53 small molecule agonists, cell-based qHTS assay with rat liver microsomes (AID 1963578). The essentials:
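p53RE-bla cells, 4,000/well, pre-incubated 5 h, then given compounds plus rat liver microsomes (0.5 mg/mL final) and NADPH (0.5 mg/mL final). Incubation 16 h at 37 C; beta-lactamase reporter read by LiveBLAzer fluorescence after 2 h at room temperature.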

The nature of assay [7]: p53 small molecule agonists, cell-based qHTS assay with human liver microsomes: qHTS cell viability counter screen (AID 1963579). Note: nearly all actives have a fitted effect of over 45% in size. Note: potency is the fitted concentration of half-maximal effect. In outline:
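p53RE-bla cells, 4,000/well, dosed 5 hours after plating, with human liver microsomes (0.5 mg/mL final) plus NADPH (0.5 mg/mL final), 16 hours at 37 C. Viability read as CellTiter-Glo luminescence after 30 min at room temperature.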

Assay [8] can be described thus: p53 small molecule agonists, cell-based qHTS assay with rat liver microsomes: qHTS cell viability counter screen (AID 1963580). Note: nearly all actives have a fitted effect of over 45% in size. Note: potency is the fitted concentration of half-maximal effect. In outline:
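Luminescent ATP readout (CellTiter-Glo, 30 min at room temperature) reports viability of p53RE-bla HCT-116 cells after 16 h at 37 C with test compounds under metabolic activation by rat liver microsomes and NADPH at 0.5 mg/mL final each.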

Assay [9] in a line: p53 small molecule agonists, cell-based qHTS assay: qHTS cell viability counter screen (AID 1963581). Note: nearly all actives have a fitted effect of over 45% in size. In outline:
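qHTS counter screen: 16 h compound exposure at 37 C of p53RE-bla HCT-116 cells (4,000 per well, seeded 5 h prior), cell viability by ATP luminescence.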

The nature of assay [10]: p53 small molecule agonists, cell-based qHTS assay (AID 1963582; active = well fitted activation curve with a large enough effect in the signal ratio in the repeat runs, not every such curve was filed as active; the % refers to the signal ratio). The essentials:
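Measured: fluorescence from cleaved LiveBLAzer substrate. System: p53RE-bla cells, 16 h compound treatment at 37 C, 2 h substrate step at room temperature.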

In assay [11] the target is 5-hydroxytryptamine receptor 2A (Homo sapiens) (UniProt P28223). Briefly: 5-hydroxytryptamine receptor 2A (HTR2A) small molecule antagonists, cell-based qHTS assay (AID 1963586). Note: nearly all actives have a fitted effect of over 45% in size. The essentials:
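CHO cells stably expressing human HTR2A were plated for 18 h at 37 C, then loaded with calcium dye for 1 h. Compounds were preincubated 5 min at room temperature before DOI (4 nM solution) was added. Kinetic fluorescence was read for 3 min.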

The target is the same in assay [12]. Briefly: 5-hydroxytryptamine receptor 2A (HTR2A) small molecule agonists, cell-based qHTS assay (AID 1963587). Note: nearly all actives have a fitted effect of over 30% in size. In outline:
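HTR2A-CHO cells, plated 18 h at 37 C/5% CO2, dye-loaded 1 h at 37 C; compounds in DMSO added by pin tool (agonist mode). Intracellular calcium flux read as kinetic fluorescence on FDSS over 2 min at 1 s intervals.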

The target in assay [13] is Muscarinic acetylcholine receptor M1 (Homo sapiens) (UniProt P11229). Briefly: Cholinergic receptor muscarinic 1 (CHRM1) small molecule antagonists, cell-based qHTS assay (AID 1963588). Note: nearly all actives have a fitted effect of over 40% in size. In outline: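 Compounds were tested at 15 concentrations in three independent runs. Dye-loaded CHRM1-CHO cells were exposed 5 min at room temperature before stimulation by acetylcholine added at 50nM. Intracellular calcium was read kinetically on FDSS for 3 min.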

For assay [14] the target is unchanged. The assay is described as follows: Cholinergic receptor muscarinic 1 (CHRM1) small molecule agonists, cell-based qHTS assay (AID 1963589). Note: nearly all actives have a fitted effect of over 35% in size. In outline:
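Kinetic fluorescence (1 s intervals) of calcium-sensitive dye in human M1 CHO cells after compound addition; cells pre-incubated 18 h at 37 C/5% CO2 and dye-loaded 1 h.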

Assay [15] is described as follows: cAMP Responsive Elements (CRE) small molecule agonists, cell-based qHTS assay (AID 1963590). In outline: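 Test agents in DMSO were incubated 3 h at 37 C/5% CO2 with CRE-bla HEK 293T cells seeded 18 h earlier; LiveBLAzer B/G FRET substrate was added and read after 2 h at room temperature.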
The nature of assay [16]: cAMP Responsive Elements (CRE) small molecule antagonists, cell-based qHTS assay (AID 1963591; active = well fitted inhibition curve with a large enough effect in the signal ratio in the repeat runs, not every such curve was filed as active; the % refers to the signal ratio). The essentials:
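Reporter line CRE-bla HEK 293T in dialyzed-FBS DMEM; cells preincubated 18 h, treated 3 h with compound plus NKH477 (0.25 uM final); LiveBLAzer FRET, 2 h RT.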

For assay [17], the target named is D(2) dopamine receptor (Homo sapiens) (UniProt P14416). Briefly: Dopamine D2 receptor (DRD2) small molecule agonists, cell-based qHTS assay (AID 1963594). Note: nearly all actives have a fitted effect of over 35% in size. The essentials: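 HEK293 cells stably expressing DRD2 were cultured 24 h at 37 C, then given Ro20-1724 (0.1 mM final) and compounds for 10 min at room temperature. NKH477 (200nM) was then added for 30 min. cAMP was read by HTRF.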

The nature of assay [18]: G protein-coupled receptor (GPCR) small molecule agonists, calcium flux assay: HEK293 wild type cell line counter screen (AID 1920065). The essentials:
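Following 18 h incubation at 37 C/5% CO2, plates got calcium dye for 1 h; compounds, ATP or DMSO were then pinned in and fluorescence followed kinetically (480/540 nm).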

Assay [19] deals with Beta-2 adrenergic receptor (Homo sapiens) (UniProt P07550). The assay is described as follows: Adrenergic beta2 receptor (ADRB2) small molecule antagonists, cell-based qHTS assay (AID 1963592). Note: nearly all actives have a fitted effect of over 50% in size. Note: potency is the fitted concentration of half-maximal effect. In outline: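 Assay format: CHO-ADRB2 cells, 18-20hr seeding at 37C/5% CO2, then compound plus 1nM isoproterenol agonist mix for 0.5hr RT. Homogeneous time-resolved fluorescence cAMP detection after 1hr, expressed as 665/615 nm ratio.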

Assay [20] addresses D(2) dopamine receptor (Homo sapiens) (UniProt P14416). Briefly: Dopamine D2 receptor (DRD2) small molecule antagonists, cell-based qHTS assay (AID 1963595; active = well fitted inhibition curve with a large enough effect in the signal ratio in the repeat runs, with a control signal flat; the % refers to the signal ratio). In outline:
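HEK293 cells stably expressing DRD2, preincubated with 0.1 mM Ro20-1724 and compounds 10 min, were stimulated with 200 nM NKH477 plus 12 nM quinpirole for 30 min at room temperature; cAMP measured by HTRF (665/620 nm).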

Sequence of Muscarinic acetylcholine receptor M1 (Homo sapiens) (P11229 whole entry, looked up): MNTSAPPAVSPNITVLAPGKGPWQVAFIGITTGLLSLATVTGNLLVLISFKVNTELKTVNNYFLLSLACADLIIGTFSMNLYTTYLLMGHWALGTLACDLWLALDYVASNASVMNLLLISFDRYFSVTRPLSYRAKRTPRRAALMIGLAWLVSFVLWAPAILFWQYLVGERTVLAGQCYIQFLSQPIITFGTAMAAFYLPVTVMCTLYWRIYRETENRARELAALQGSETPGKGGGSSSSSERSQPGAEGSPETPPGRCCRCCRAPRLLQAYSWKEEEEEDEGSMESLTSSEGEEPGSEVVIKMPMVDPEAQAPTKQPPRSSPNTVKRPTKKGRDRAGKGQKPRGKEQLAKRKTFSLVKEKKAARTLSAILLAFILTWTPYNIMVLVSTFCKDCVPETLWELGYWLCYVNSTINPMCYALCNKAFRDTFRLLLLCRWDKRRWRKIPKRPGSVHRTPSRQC
Sequence of 5-hydroxytryptamine receptor 2A (Homo sapiens) (P28223 whole entry, looked up): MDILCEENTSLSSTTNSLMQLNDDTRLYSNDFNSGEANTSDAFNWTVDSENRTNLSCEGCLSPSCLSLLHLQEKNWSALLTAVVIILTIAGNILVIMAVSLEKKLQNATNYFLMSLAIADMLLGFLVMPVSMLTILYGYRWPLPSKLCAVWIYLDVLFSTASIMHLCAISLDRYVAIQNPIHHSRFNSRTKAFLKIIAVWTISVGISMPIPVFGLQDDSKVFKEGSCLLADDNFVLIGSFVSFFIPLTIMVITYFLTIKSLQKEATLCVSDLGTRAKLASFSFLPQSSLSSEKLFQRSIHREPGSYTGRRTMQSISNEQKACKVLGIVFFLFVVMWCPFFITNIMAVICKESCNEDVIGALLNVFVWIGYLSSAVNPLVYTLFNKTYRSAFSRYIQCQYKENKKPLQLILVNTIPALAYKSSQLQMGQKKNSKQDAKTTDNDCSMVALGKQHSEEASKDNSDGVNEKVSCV
Sequence of D(2) dopamine receptor (Homo sapiens) (P14416 whole entry, looked up): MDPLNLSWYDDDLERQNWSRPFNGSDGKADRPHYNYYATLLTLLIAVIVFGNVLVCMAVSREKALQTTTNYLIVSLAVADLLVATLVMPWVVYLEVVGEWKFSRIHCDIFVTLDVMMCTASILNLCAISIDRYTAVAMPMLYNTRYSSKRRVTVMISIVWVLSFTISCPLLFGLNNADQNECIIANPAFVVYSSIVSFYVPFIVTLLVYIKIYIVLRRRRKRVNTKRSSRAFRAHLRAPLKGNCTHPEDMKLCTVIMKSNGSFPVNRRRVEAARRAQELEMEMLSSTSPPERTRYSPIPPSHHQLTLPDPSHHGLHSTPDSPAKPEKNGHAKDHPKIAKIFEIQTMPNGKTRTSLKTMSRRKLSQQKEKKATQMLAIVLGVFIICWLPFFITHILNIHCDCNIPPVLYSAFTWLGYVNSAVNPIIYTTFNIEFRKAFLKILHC
Sequence of Gonadotropin-releasing hormone receptor (Homo sapiens) (P30968 whole entry, looked up): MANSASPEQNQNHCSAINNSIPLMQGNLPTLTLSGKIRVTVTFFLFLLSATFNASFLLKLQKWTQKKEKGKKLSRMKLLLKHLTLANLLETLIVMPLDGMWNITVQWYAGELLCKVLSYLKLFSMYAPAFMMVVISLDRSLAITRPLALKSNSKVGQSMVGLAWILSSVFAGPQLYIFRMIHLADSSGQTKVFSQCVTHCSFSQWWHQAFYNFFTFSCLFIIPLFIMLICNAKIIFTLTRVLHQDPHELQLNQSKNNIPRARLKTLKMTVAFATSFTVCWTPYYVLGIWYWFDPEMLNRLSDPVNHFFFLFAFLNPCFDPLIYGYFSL
Sequence of Beta-2 adrenergic receptor (Homo sapiens) (P07550 whole entry, looked up): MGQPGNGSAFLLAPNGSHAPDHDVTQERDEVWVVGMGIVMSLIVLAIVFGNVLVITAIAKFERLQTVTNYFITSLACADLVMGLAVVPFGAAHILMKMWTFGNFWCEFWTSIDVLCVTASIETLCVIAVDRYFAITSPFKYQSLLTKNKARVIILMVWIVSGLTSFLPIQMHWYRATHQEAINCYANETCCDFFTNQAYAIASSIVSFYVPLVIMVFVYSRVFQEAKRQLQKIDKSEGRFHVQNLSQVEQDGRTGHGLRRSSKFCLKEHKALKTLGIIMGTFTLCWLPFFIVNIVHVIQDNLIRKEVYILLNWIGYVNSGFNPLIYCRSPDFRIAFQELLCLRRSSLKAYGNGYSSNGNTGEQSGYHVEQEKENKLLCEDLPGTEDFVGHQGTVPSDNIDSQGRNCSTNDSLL
Sequence of KiSS-1 receptor (Homo sapiens) (Q969F8 whole entry, looked up): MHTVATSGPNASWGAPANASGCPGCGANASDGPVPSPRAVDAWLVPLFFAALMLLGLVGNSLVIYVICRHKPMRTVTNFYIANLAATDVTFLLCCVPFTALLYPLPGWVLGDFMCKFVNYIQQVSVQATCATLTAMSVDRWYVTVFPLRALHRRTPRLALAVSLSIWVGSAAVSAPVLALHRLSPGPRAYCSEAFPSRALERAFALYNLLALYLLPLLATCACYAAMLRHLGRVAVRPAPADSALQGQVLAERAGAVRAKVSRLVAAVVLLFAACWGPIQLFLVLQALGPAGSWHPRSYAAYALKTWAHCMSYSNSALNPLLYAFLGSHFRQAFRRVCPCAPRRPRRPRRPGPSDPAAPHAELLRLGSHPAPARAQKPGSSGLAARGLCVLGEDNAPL

Take `CCNc1nc(Cl)nc(NC(C)(C)C#N)n1`: the Potency entry in assay [1], in [2], in assay [3], in assay [4], in assay [5] and in assay [6] was “inactive” throughout. For the same compound, the Potency result in assay [7], in assay [8], in assay [9], in [10], in assay [11] and in [12] was “inactive” in each case. Moreover, the Potency result in assay [13], in assay [14], in assay [15], in assay [16] and in assay [17] was “inactive” each time.
Regarding `CC(C)C#N`, the Potency entry in assay [1], in assay [2], in [3], in assay [4], in [18] and in assay [8] was “inactive” throughout. In addition, the Potency result in assay [9], in assay [12], in assay [13], in [14], in [15] and in assay [16] was “inactive” throughout. Also, the Potency entry in assay [19], in assay [17] and in assay [20] was “inactive” in each case.
As to `CC(C)=C[C@@H]1[C@@H](C(=O)OCc2coc(Cc3ccccc3)c2)C1(C)C`, the Potency entry in assay [1], in [2], in assay [3], in assay [4], in assay [18] and in [8] was “inactive” in each case. Further, the Potency result in assay [9], in assay [11], in assay [12], in [13], in assay [14] and in assay [16] was “inactive” each time. The Potency result in assay [19], in assay [17] and in [20] was “inactive” in each case.
For the compound `C[C@H]1C(=O)O[C@@H]2CCN3CC=C(COC(=O)[C@](C)(O)[C@]1(C)O)[C@H]23`, the Potency entry in assay [1], in assay [2], in [3], in [4], in [5] and in assay [6] was “inactive” in each case. Further, the Potency result in [7], in assay [8], in assay [9], in assay [10], in assay [12] and in assay [15] was “inactive” each time. Moreover, the Potency entry in [16], in assay [19], in assay [17] and in assay [20] was “inactive” in each case.
`O=C(O)c1cc(Oc2ccc(C(F)(F)F)cc2Cl)ccc1[N+](=O)[O-]`: the Potency entry in assay [1], in assay [2], in [3], in [4], in [18] and in [8] was “inactive” in each case. In addition, the Potency result in assay [9], in assay [11], in assay [12], in assay [13], in [14] and in [16] was “inactive” each time. The Potency entry in [17] and in assay [20] was “inactive” in each case.
`CN1CSC(=S)N(C)C1`: the Potency in [1] was 2.72 µM (active); in assay [2], 1.21 µM (active) and 2.43 µM (active); in [8], 20.3 µM (active). In addition, the Potency entry in [3], in assay [4], in assay [5], in assay [6], in assay [7] and in assay [9] was “inactive” in each case. For the same compound, the Potency entry in [10], in assay [11], in [12], in assay [13], in [14] and in assay [15] was “inactive” each time. Also, the Potency entry in assay [19], in assay [17] and in assay [20] was “inactive” each time.
With `C=C(C#N)CCC#N`, the Potency entry in assay [1], in assay [2], in assay [3], in [18], in assay [5] and in assay [6] was “inactive” in each case. In addition, the Potency entry in assay [7], in [8], in assay [9], in [10], in [11] and in [12] was “inactive” throughout. Further, the Potency entry in [13], in assay [14], in [15], in assay [16], in assay [19] and in assay [17] was “inactive” throughout. Besides, the Potency entry in [20] is “inactive”.
Take `CCCCCCC#N`: the Potency result in [1], in assay [2], in [3], in assay [4], in assay [5] and in [6] was “inactive” each time. In addition, the Potency result in assay [8], in assay [9], in [10], in assay [11], in assay [12] and in assay [13] was “inactive” each time. Further, the Potency entry in assay [14], in assay [15], in assay [16], in [19] and in [17] was “inactive” throughout.
Take `O=c1[nH]c2ccccc2n1C1CCN(CCCC(c2ccc(F)cc2)c2ccc(F)cc2)CC1`: the Potency in assay [1] was 27.3 µM (active) and 13.3 µM (active); in assay [7], 28.9 µM (active) and inactive; in [8], 40.8 µM (active) and inactive; in [19], 33.5 µM (active). Besides, the Potency result in [2], in assay [3], in [4], in assay [5], in assay [6] and in [12] was “inactive” each time. For the same compound, the Potency result in [13], in assay [14] and in assay [17] was “inactive” each time.
